Compounds with a hit are over-represented: about 0.78% of the library has one in this group of screens.
PolyA inhibitor: polyadenylation inhibitors in yeast reporter cells, primary screen, luminescence, S. cerevisiae. S. cerevisiae SKY197-pL101 polyadenylation reporter, beta-gal luminescence; efflux-impaired pdr1/pdr3 knockout yeast; score 100 = 6 SD above DMSO. activity score, % at 12 µM. actives 0.02% (n = 300,000). AID 1875, 2009;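 active means lowest replicate activity score at least 50, where 100 means six control SD above control mean; inconclusive means lowest score under 50 but half or more replicates reach 50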;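 further: yeast exposed to compound for 9 h at 30 °C; higher score means more reporter readthrough which indicates perturbed polyadenylation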
PKA-R1A activ: activators of PKA-R1A holoenzyme, primary screen, biochemical, fluorescence polarization, Cy5-IP20, bovine R1A, mouse PKAc; cAMP-dependent protein kinase type I-alpha regulatory subunit (Bos taurus) + …; PKA-R1A dissociation; scaled: DMSO 0%, 113 µM cGMP 100%; activation, % at 11.4 µM; actives 0.083% (n = 340,000); AID 504707, 2011;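 active means percent activation above the mean of all tested compounds plus 3 SD, cut at about 19% in these data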;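 further: higher means more PKAc released from R1A so a rise in polarization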
PKA-R2B act: activators of PKA-R2B holoenzyme, primary screen, biochemical, fluorescence polarization, Cy5-IP20, human. cAMP-dependent protein kinase catalytic subunit beta (Homo sapiens) + cAMP-dependent …. PKA-R2B holoenzyme dissociation; R2B truncated from residue 108, S112A mutant; 0% DMSO only, 100% 113 µM cGMP. activation, % at 11.4 µM. actives 0.079% (n = 340,000). AID 504700, 2011;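 active means activation above a cutoff set at the mean over all compounds plus 3 SD, cut at about 18% in these data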;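 further: higher means more holoenzyme dissociation and a rise in polarization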
CR mimetic SO: reduction of superoxide in aged yeast, primary screen, HTS | superoxide response (% of plate mean), % at 10 µM | S. cerevisiae aged cells, superoxide DHE fluorescence; active compounds read low | actives 0.18% (n = 330,000);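 active means superoxide response under a set limit, about three screen SD below normal, cut at about 65% in these data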;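 further: yeast aged for seven days with compound at 30 °C before DHE staining; 100% = average MFI of all compound-treated wells on the plate with controls excluded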
GASC-1 inh: inhibitors of GASC-1 histone demethylase, primary screen, biochemical, fluorescence, DELFIA europium; Lysine-specific demethylase 4C (Homo sapiens), Q9H3R0; GST-JMJD2C(1-420) H3K9me3 demethylation; inhibition, % at 2.35 µM; actives 0.069% (n = 330,000); AID 2099, 2009;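 active means more than half of a compound's replicate wells show inhibition beyond 50%, single wells judged on their own value; inconclusive means some, but no more than half, of replicates pass 50% inhibition; inactive means no replicate passes 50% inhibition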;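 further: signal counts dimethyl H3K9 product captured on neutravidin plate; 0% = median of DMSO wells and 100% = 0.3 times that DMSO median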
Target sequence (Q9H3R0 1-420 limits assumed): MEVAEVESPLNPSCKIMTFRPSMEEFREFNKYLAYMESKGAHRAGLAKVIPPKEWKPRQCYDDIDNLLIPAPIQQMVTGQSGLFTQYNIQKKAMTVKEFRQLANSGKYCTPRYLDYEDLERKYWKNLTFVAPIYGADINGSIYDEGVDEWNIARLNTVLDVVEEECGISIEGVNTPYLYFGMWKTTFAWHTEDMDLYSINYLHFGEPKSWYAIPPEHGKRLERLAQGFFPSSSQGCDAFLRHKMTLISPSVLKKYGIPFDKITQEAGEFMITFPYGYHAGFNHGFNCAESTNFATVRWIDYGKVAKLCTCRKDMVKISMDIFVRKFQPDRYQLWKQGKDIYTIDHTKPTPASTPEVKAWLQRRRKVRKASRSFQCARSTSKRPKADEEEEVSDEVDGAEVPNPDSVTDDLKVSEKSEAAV
V-ATPase pH: regulators of yeast V-ATPase proton pumping, primary screen, pHLuorin cytosolic pH fluorescence; S. cerevisiae; response, % at 10 µM; actives 0.37% (n = 350,000); AID 504577, 2011; in the data active means response mostly above about 7.3%, no sharp cut-off; inactive means mostly below about 5.4%; further: actives read high
R2B FP artifact: fluorescence polarization artefacts, biochemical, artefact control for PKA-R2B activator project. actives 6% (n = 270). FP artifact counterscreen. shares compounds with PKA-R2B act. AID 504796, 2011. activation, % at 11.4 µM; in the data active means activation above about 20%;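 further: Cy5 labelled IP20 peptide probe with compound but no PKA protein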
PKA-R2B confirm: activators of PKA-R2B holoenzyme, confirmation, biochemical, fluorescence polarization, human. shares compounds with PKA-R2B act. PKA-R2B complex, activation. activation, % at 11.4 µM. actives 9% (n = 270); in the data active means activation above about 19%
* = called active by the depositor.

CCCc1cc(=O)[nH]c(SCC(=O)Nc2c(C)n(C)n(-c3ccccc3)c2=O)n1 was read as PKA-R1A activ 4, PKA-R2B act 2, CR mimetic SO 124, GASC-1 inh 4 and V-ATPase pH 0.
Screening COc1ccc(CCn2c(=O)c3cccnc3n(Cc3cccc([N+](=O)[O-])c3)c2=O)cc1OC returned PKA-R1A activ 4, PKA-R2B act -3, CR mimetic SO 105, GASC-1 inh 7 and V-ATPase pH -1.
For O=C(c1ccccc1[N+](=O)[O-])N1CCN(c2ccc(N3CCOCC3)nn2)CC1 the results were PolyA inhibitor 10, PKA-R1A activ 6, PKA-R2B act -3, CR mimetic SO 103, GASC-1 inh 6 and V-ATPase pH 4.
Screening COc1cccc(NC(=O)C(=O)NCCCN2CCCC2=O)c1 returned PolyA inhibitor -10, PKA-R1A activ 9, PKA-R2B act 20*, CR mimetic SO 96, GASC-1 inh -1, V-ATPase pH 12, R2B FP artifact 2 and PKA-R2B confirm 2.
Screening CCCc1nnc(SCC(=O)Nc2cccc(Cl)c2Cl)o1 returned PolyA inhibitor -3, PKA-R1A activ 8, PKA-R2B act 9, CR mimetic SO 89, GASC-1 inh 43 and V-ATPase pH 3.
Screening Cc1cnc(NC(=O)CC2OC(=O)c3ccccc32)s1 (stereo not given) returned PKA-R1A activ -4, PKA-R2B act 19*, V-ATPase pH 0, R2B FP artifact 3 and PKA-R2B confirm 1.
For Cc1ccc(NC(=O)CNCC(c2ccccc2)N(C)C)cc1F (stereo not given) the results were PolyA inhibitor 2, PKA-R1A activ 7, PKA-R2B act 4, CR mimetic SO 104, GASC-1 inh -9 and V-ATPase pH 0.
Screening O=S(=O)(c1ccc2c(c1)OCCO2)N1CCC(c2nc3ccccc3[nH]2)CC1 returned PolyA inhibitor -1, PKA-R1A activ -1, PKA-R2B act 19*, CR mimetic SO 84, GASC-1 inh 7, V-ATPase pH 0, R2B FP artifact 4 and PKA-R2B confirm 2.
NC(=O)CC(NC(=O)c1ccc(Br)cc1)c1ccc(N2CCC(Cc3ccccc3)CC2)c([N+](=O)[O-])c1 (stereo not given) was read as PolyA inhibitor 8, PKA-R1A activ -1, PKA-R2B act 19*, CR mimetic SO 103, GASC-1 inh -8, V-ATPase pH -1, R2B FP artifact 10 and PKA-R2B confirm 11.
O=C(COc1cccc(-n2cnnn2)c1)Nc1ccc([N+](=O)[O-])cc1 was read as PolyA inhibitor 6, PKA-R1A activ 3, PKA-R2B act 20*, CR mimetic SO 100, GASC-1 inh -30, V-ATPase pH 1, R2B FP artifact 2 and PKA-R2B confirm 3.
For Cc1[nH]nc(SCC(=O)Nc2cccc(O)c2)c1[N+](=O)[O-] the results were PolyA inhibitor 32, PKA-R1A activ -9, PKA-R2B act 19*, CR mimetic SO 95, GASC-1 inh 28, V-ATPase pH -3, R2B FP artifact 2 and PKA-R2B confirm 5.
Cc1ccc(SCC(=O)Nc2cccnc2)cc1 was read as PolyA inhibitor 3, PKA-R1A activ -14, PKA-R2B act -1, CR mimetic SO 90, GASC-1 inh -3 and V-ATPase pH 3.
For C=C1CSc2nc(=O)c3c4c(sc3n21)CCC4 the results were PolyA inhibitor 6, PKA-R1A activ -5, PKA-R2B act 20*, CR mimetic SO 116, GASC-1 inh -10, V-ATPase pH 1, R2B FP artifact -3 and PKA-R2B confirm -3.
For COc1ccc(NC(=O)n2ncc3c(C)cccc32)cc1 the results were PolyA inhibitor 8, PKA-R1A activ -4, PKA-R2B act 9, CR mimetic SO 100, GASC-1 inh -7 and V-ATPase pH 2.
`NC(=O)Nc1ccc(Cl)cc1` gave PolyA inhibitor 8, PKA-R1A activ 2, PKA-R2B act 23*, CR mimetic SO 98, GASC-1 inh 0, V-ATPase pH 3, R2B FP artifact -2 and PKA-R2B confirm 1.
Screening Cc1ccccc1-c1nnc(SCC(=O)NC2CCS(=O)(=O)C2)n1C (stereo not given) returned PKA-R1A activ 9, PKA-R2B act 19*, CR mimetic SO 81, GASC-1 inh 5, V-ATPase pH 2, R2B FP artifact 6 and PKA-R2B confirm 2.
For CCN1C/C(=C/c2cccc([N+](=O)[O-])c2)C(=O)/C(=C/c2cccc([N+](=O)[O-])c2)C1 the results were PKA-R1A activ -4, PKA-R2B act 19*, CR mimetic SO 104, GASC-1 inh -7, V-ATPase pH 3, R2B FP artifact 2 and PKA-R2B confirm 2.
`CC(C)Cc1cc(CNC(=O)C2CCC(=O)N(Cc3cccc(C(F)(F)F)c3)C2)on1` (stereo not given) gave PolyA inhibitor 12, PKA-R1A activ 7, PKA-R2B act 2, CR mimetic SO 111, GASC-1 inh 11 and V-ATPase pH -2.
For COc1ccc(OC)c(C(=O)c2coc3ccc(OC(C)=O)cc23)c1 the results were PolyA inhibitor -22, PKA-R1A activ 3, PKA-R2B act 21*, CR mimetic SO 92, GASC-1 inh -1, V-ATPase pH -2, R2B FP artifact 3 and PKA-R2B confirm 0.
Screening CCN(CC)c1ccc(-n2c(C)c(C(C)=O)c(C(C)=O)c2C)cc1 returned PolyA inhibitor inconclusive, PKA-R1A activ -10, PKA-R2B act 19*, CR mimetic SO 111, GASC-1 inh 2, V-ATPase pH 2, R2B FP artifact 0 and PKA-R2B confirm 2.
NC(=O)c1ccsc1NC(=O)COC(=O)CNC(=O)c1ccc(Cl)cc1 was read as PKA-R1A activ -1, PKA-R2B act 8, CR mimetic SO 116, GASC-1 inh -5 and V-ATPase pH 2.
For COCCNC(=O)CN(Cc1ccccc1)C(=O)CCC(=O)Nc1nccs1 the results were PolyA inhibitor -6, PKA-R1A activ 0, PKA-R2B act 19*, CR mimetic SO 109, GASC-1 inh -27, V-ATPase pH 2, R2B FP artifact 2 and PKA-R2B confirm -4.
